Consider 17 compounds from PubChem BioAssay (NCI).

Molecules are shown by their SMILES. Compounds without any hit were thinned out: in the full panel of roughly 83,000, 20% have a hit.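 Percent growth is the endpoint: 0 to 100 indicates growth inhibition (40 means 60% inhibition), 0 means no net growth, and negative values indicate cell death.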 Values without a mark were called inactive. The source made the active and inactive calls. The calls were made as follows: active = growth percent below 10; inactive = the rest.

Some test systems named below: T-47D breast; BT-549 breast; MDA-MB-435 melanoma; SW-620 colon; MCF7 breast; HCT-116 colon; KM12 colon; HCC-2998 colon.
Common to all, as to experiment: NCI-60 one-dose screen, 48 h (100 = growth as untreated, 0 = no growth, -100 = all killed)
Holding throughout (details): 10 µM unless noted

Take `CC1SC(c2ccc(N(C)C)cc2)N(NC(=O)C(O)(c2ccccc2)c2ccccc2)C1=O` (centres undefined): the growth in the assay with T-47D breast was 87.6%; in the assay on BT-549 breast, 93.1%; in the assay on MDA-MB-435 melanoma, 84.3%; in the assay with SW-620 colon, 104%; in the assay on MCF7 breast it was 118%; in the assay with HCT-116 colon it was 80.8%. Moreover, the growth in the assay with KM12 colon was 87.4%.
For the compound `O=c1c2c3c(sc2nc(N/N=C/c2cn(-c4ccccc4)nc2-c2ccc(Cl)cc2)n1Cc1ccccc1)CCCC3`, the growth in the assay on T-47D breast was 105%; with BT-549 breast it was 92.1%; in the assay with MDA-MB-435 melanoma, 93.4%; with SW-620 colon it was 107%; in the assay with MCF7 breast, 104%; in the assay with HCT-116 colon, 90.3%. Also, the growth in the assay on KM12 colon was 103%.
Take `O=C(C(=O)c1ccc2c(c1)OCO2)c1ccc2c(c1)OCO2`: the growth with T-47D breast was 113%; with BT-549 breast, 101%; with MDA-MB-435 melanoma, 114%; in the assay on SW-620 colon, 90.6%; in the assay on MCF7 breast, 102%; in the assay on HCC-2998 colon it was 114%. Moreover, in the assay on KM12 colon, the growth was 98.1%.
For `COc1ccc2c(c1)CC/C(=C\c1cncc(Br)c1)C2=O`, the growth with T-47D breast was 66.1%; in the assay on BT-549 breast, 95.7%; with MDA-MB-435 melanoma, 82.7%; in the assay with SW-620 colon, 42.6%; in the assay with MCF7 breast, 39.3%; in the assay with HCT-116 colon, 65.8%. Further, the growth in the assay on KM12 colon is 63.7%.
With `C=C1C(=O)O[C@H]2[C@H]1CC/C(COC(=O)NCCc1ccc(OC)c(OC)c1)=C\CC[C@@]1(C)O[C@@H]21`, the growth with T-47D breast was 33.2%; in the assay with BT-549 breast it was 64.3%; in the assay on MDA-MB-435 melanoma, 58.3%; in the assay on SW-620 colon it was 18.9%; with MCF7 breast, 34.8%; with HCT-116 colon, 5.66% (active). Further, the growth in the assay with KM12 colon is 84.4%.
As to `CCc1c(Nc2ccccc2C)nc(N)[nH]c1=O`, the growth with T-47D breast was 114%; in the assay with BT-549 breast it was 102%; in the assay on MDA-MB-435 melanoma, 106%; in the assay with SW-620 colon, 106%; in the assay with MCF7 breast, 97%; in the assay on HCC-2998 colon, 101%. The growth in the assay with KM12 colon was 104%.
Regarding `COc1ccc(-c2nnc(SCC(=O)c3ccc(Cl)cc3)o2)cc1`, the growth was 89.6% in the assay with T-47D breast; 105% in the assay with BT-549 breast; 108% in the assay with MDA-MB-435 melanoma; 107% in the assay with SW-620 colon; 108% in the assay with MCF7 breast; 107% in the assay on HCT-116 colon. In addition, in the assay with KM12 colon, the growth is 102%.
On to `CC(=O)O[C@H]1C(=O)[C@@]2(C)[C@H]([C@H](OC(=O)c3ccccc3)[C@]3(O)C[C@H](OC(=O)[C@H](OC(=O)CCC(=O)OC4CCC(S/N=C(N)/N=C(\N)N(C)C)CC4)[C@@H](NC(=O)c4ccccc4)c4ccccc4)C(C)=C1C3(C)C)[C@]1(OC(C)=O)CO[C@@H]1C[C@@H]2O` (some centres undefined), for which the growth in the assay with T-47D breast was 46.7%; in the assay on BT-549 breast it was 35.9%; with MDA-MB-435 melanoma, 5.75% (active); in the assay on SW-620 colon, 41.7%; with MCF7 breast it was 19.3%; with HCT-116 colon it was 6.14% (active). In addition, the growth in the assay on KM12 colon was 10.7%.
On to `COc1cc2c(cc1O)CC[C@@H]1[C@@H]2CC[C@]2(C)[C@@H](OCCN(C)C)CC[C@@H]12`, for which the growth in the assay on T-47D breast is 58.3%; in the assay on BT-549 breast it was 43.5%; in the assay on MDA-MB-435 melanoma, -56.8% (active); with SW-620 colon it was 13.1%; in the assay with MCF7 breast, 37.1%; in the assay on HCT-116 colon it was 7.27% (active). Also, the growth in the assay with KM12 colon is 24.2%.
`O=C1c2cccc3cccc(c23)C(=O)N1CCCCCN1CCN(CCCCCOc2ccc(-c3nc4ccc(N5CCOCC5)cc4[nH]3)cc2)CC1`: the growth in the assay with T-47D breast was 0.907% (active); in the assay on BT-549 breast it was 29.9%; with MDA-MB-435 melanoma, 36.4%; with SW-620 colon it was 17.1%; with MCF7 breast, -25.7% (active); with HCT-116 colon, 73%. Besides, the growth with KM12 colon is 20.6%.
Consider `COc1ccc(C(=O)COc2ccc(/C=C3\Oc4ccc(OC)cc4C3=O)cc2)cc1`, for which the growth in the assay on T-47D breast was 103%; in the assay with BT-549 breast, 99.2%; with MDA-MB-435 melanoma it was 115%; with SW-620 colon, 95.9%; with MCF7 breast it was 110%; with HCT-116 colon it was 84.9%. Further, the growth in the assay on KM12 colon was 94%.
On to `O=c1cc(CSc2nnc(-c3ccc(F)cc3)o2)c2ccc3ccccc3c2o1`, for which the growth in the assay with T-47D breast was 100%; in the assay on BT-549 breast, 111%; in the assay with MDA-MB-435 melanoma, 106%; in the assay with SW-620 colon, 94.5%; in the assay on MCF7 breast it was 93.5%; with HCC-2998 colon, 95.4%. The growth with KM12 colon was 100%.
Turning to `CC/C=C\C[C@H]1C/C=C2/C(=O)C=C[C@H]2C/C=C\CCCC(=O)O1`, the growth in the assay with T-47D breast is 27.4%; in the assay with BT-549 breast, 32%; with MDA-MB-435 melanoma, 9.04% (active); with SW-620 colon, 25.4%; with MCF7 breast, 46.2%; in the assay with HCT-116 colon it was -41.9% (active). For the same compound, in the assay with KM12 colon, the growth is -3.28% (active).
Consider `COc1ccc(-c2nc3ccc(-c4nc5ccc(N6CCN(c7ccccc7)CC6)cc5[nH]4)cc3[nH]2)cc1OC`, for which the growth was -36.4% (active) in the assay on T-47D breast; 52.9% with BT-549 breast; -3.15% (active) in the assay with MDA-MB-435 melanoma; -32.7% (active) in the assay on SW-620 colon; -85.3% (active) in the assay on MCF7 breast; -53.6% (active) in the assay with HCC-2998 colon. Moreover, the growth in the assay on KM12 colon is 4.37% (active).
Consider `COc1ccc(CN2c3ccccc3Oc3ccccc32)cc1O`, for which the growth with T-47D breast was 30.6%; in the assay on BT-549 breast, 39.9%; in the assay with MDA-MB-435 melanoma, 9.49% (active); in the assay with SW-620 colon, 27%; in the assay on MCF7 breast, 27.3%; in the assay with HCT-116 colon, 13.7%. For the same compound, in the assay on KM12 colon, the growth was 20.9%.
As for `O=C(COc1cccc(/C=C2\COc3ccccc3C2=O)c1)Nc1nccs1`, the growth is 54.7% in the assay on T-47D breast; -79.6% (active) in the assay with BT-549 breast; 53.5% with MDA-MB-435 melanoma; -40.7% (active) with SW-620 colon; -12.5% (active) in the assay with MCF7 breast; -85.6% (active) in the assay on HCC-2998 colon. Also, in the assay on KM12 colon, the growth was -44.6% (active).
`CC(C)c1c(C(=O)c2ccccc2)c(-c2ccccc2)c(-c2ccc(F)cc2)n1CC[C@@H](O)C[C@@H](O)CC(=O)O`: the growth with T-47D breast is 91.4%; in the assay on BT-549 breast it was 70.2%; with MDA-MB-435 melanoma, 68.9%; with SW-620 colon it was 76.2%; with HCT-116 colon, 47.4%; in the assay with HCC-2998 colon, 85.6%. Besides, in the assay with KM12 colon, the growth is 91%.
